Laboratory results published in PubChem BioAssay AID1159580 (chemical genetic matrix, 2015).
In all, about 5,500 compounds went through this assay and about 2,000 (36%) were called active. Another 18% or so got no clear call; they are omitted. This is one part of the list. Values without a mark were called inactive. Cut-off read from the data, not from the text of the source: active = normalized growth mostly below about 0.91 (no sharp cut-off); inconclusive = no clear call, values can overlap the other calls; inactive = mostly above about 0.92.

Test: chemical genetic growth profiling, strain panel (AID 1159580);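 note: tested at 20 µM; growth read once vehicle control cultures reached saturation at 30 °C; 1 = growth at the plate median or of vehicle wells; lower values mean less growth of the strain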
Conditions: S. cerevisiae deletion strains, growth OD
[1] = locus YAR019C, strain CDC15, active compounds read low
[2] = locus YBL105C, strain PKC1, active compounds read low
[3] = locus YBR135W, strain CKS1, active compounds read low
[4] = locus YBR136W, strain MEC1, active compounds read low
[5] = locus YBR160W, strain CDC28, active compounds read low
[6] = locus YDL017W, strain CDC7, active compounds read low
[7] = locus YDL028C, strain MPS1, active compounds read low
[8] = locus YDL101C, strain DUN1, active compounds read low
[9] = locus YDL108W, strain KIN28, active compounds read low
[10] = locus YDL132W, strain cdc53, active compounds read low
[11] = locus YDL214C, strain PRR2, active compounds read low
[12] = locus YDR052C, strain DBF4, active compounds read low
[13] = locus YDR054C, strain cdc34, active compounds read low
[14] = locus YDR226W, strain ADK1, active compounds read low
[15] = locus YDR477W, strain SNF1, active compounds read low
[16] = locus YER123W, strain YCK3, active compounds read low
[17] = locus YER133W, strain GLC7, active compounds read low
[18] = locus YFL009W, strain cdc4, active compounds read low
[19] = locus YFL029C, strain CAK1, active compounds read low
[20] = locus YFR003C, strain YPI1, active compounds read low
[21] = locus YFR019W, strain FAB1, active compounds read low
[22] = locus YFR028C, strain CDC14, active compounds read low
[23] = locus YGR040W, strain KSS1, active compounds read low
[24] = locus YGR052W, strain FMP48, active compounds read low
[25] = locus YGR092W, strain DBF2, active compounds read low
[26] = locus YHR030C, strain SLT2, active compounds read low
[27] = locus YHR079C, strain IRE1, active compounds read low
[28] = locus YHR082C, strain KSP1, active compounds read low
[29] = locus YHR205W, strain SCH9, active compounds read low
[30] = locus YIL147C, strain SLN1, active compounds read low
[31] = locus YJL095W, strain BCK1, active compounds read low
[32] = locus YJL128C, strain PBS2, active compounds read low
[33] = locus YJL157C, strain FAR1, active compounds read low
[34] = locus YJR016C, strain ILV3, active compounds read low
[35] = locus YJR066W, strain TOR1 (second series), active compounds read low
[36] = locus YJR066W, strain TOR1, active compounds read low
[37] = locus YKL048C, strain ELM1, active compounds read low
[38] = locus YKL067W, strain YNK1, active compounds read low
[39] = locus YKL101W, strain HSL1, active compounds read low
[40] = locus YKL193C, strain SDS22, active compounds read low
[41] = locus YKL203C, strain TOR2, active compounds read low
[42] = locus YLR113W, strain HOG1, active compounds read low
[43] = locus YLR133W, strain CKI1, active compounds read low
[44] = locus YLR403W, strain SFP1, active compounds read low
[45] = locus YML070W, strain DAK1, active compounds read low
[46] = locus YMR001C, strain CDC5, active compounds read low
[47] = locus YMR205C, strain PFK2 (second series), active compounds read low
[48] = locus YMR277W, strain FCP1, active compounds read low
[49] = locus YNL006W, strain LST8, active compounds read low
[50] = locus YNL020C, strain ARK1, active compounds read low
[51] = locus YNL161W, strain CBK1, active compounds read low
[52] = locus YNL183C, strain NPR1, active compounds read low
[53] = locus YNL207W, strain RIO2, active compounds read low
[54] = locus YNL222W, strain SSU72, active compounds read low
[55] = locus YNL307C, strain MCK1 (second series), active compounds read low
[56] = locus YOL078W, strain AVO1, active compounds read low
[57] = locus YOL136C, strain PFK27, active compounds read low
[58] = locus YOR061W, strain CKA2, active compounds read low
[59] = locus YOR119C, strain RIO1, active compounds read low
[60] = locus YOR231W, strain MKK1, active compounds read low
[61] = locus YOR329C, strain SCD5, active compounds read low
[62] = locus YPL031C, strain PHO85, active compounds read low
[63] = locus YPL153C, strain RAD53, active compounds read low
[64] = locus YPL204W, strain HRR25, active compounds read low
[65] = locus YPL209C, strain IPL1, active compounds read low
[66] = locus YPL256C, strain CLN2, active compounds read low
[67] = locus YPR025C, strain CCL1, active compounds read low
[68] = locus YPR106W, strain ISR1, active compounds read low
[69] = locus YPR111W, strain DBF20, active compounds read low
[70] = strain NNK1, active compounds read low
[71] = strain TSCII, active compounds read low

O=C(Nc1ccc(OC(F)(F)F)cc1)OC1CN(C(c2ccccc2)c2ccccc2)C1
normalized growth [1]: 1
normalized growth [2]: 0.995
normalized growth [3]: 0.996
normalized growth [4]: 0.999
normalized growth [5]: 0.999
normalized growth [6]: 0.999
normalized growth [7]: 1
normalized growth [8]: 0.984
normalized growth [9]: 0.991
normalized growth [10]: 1
normalized growth [11]: 0.993
normalized growth [12]: 0.99
normalized growth [13]: 0.988
normalized growth [14]: 0.995
normalized growth [15]: 0.988
normalized growth [16]: 0.96
normalized growth [17]: 0.992
normalized growth [18]: 0.988
normalized growth [19]: 0.992
normalized growth [20]: 0.998
normalized growth [21]: 0.983
normalized growth [22]: 1.01
normalized growth [23]: 0.987
normalized growth [24]: 1.1
normalized growth [25]: 0.961
normalized growth [26]: 0.9
normalized growth [27]: 1.02
normalized growth [28]: 1.06
normalized growth [29]: 0.981
normalized growth [30]: 1
normalized growth [31]: 0.96
normalized growth [32]: 0.993
normalized growth [33]: 0.986
normalized growth [34]: 1.01
normalized growth [35]: 0.981
normalized growth [36]: 0.98
normalized growth [37]: 0.961
normalized growth [38]: 0.969
normalized growth [39]: 0.982
normalized growth [40]: 1.01
normalized growth [41]: 1.02
normalized growth [42]: 0.943
normalized growth [43]: 0.972
normalized growth [44]: 0.973
normalized growth [45]: 0.966
normalized growth [46]: 1
normalized growth [47]: 0.967
normalized growth [48]: 1.01
normalized growth [49]: 0.994
normalized growth [50]: 0.969
normalized growth [51]: 1
normalized growth [52]: 0.969
normalized growth [53]: 0.985
normalized growth [54]: 1
normalized growth [55]: 1
normalized growth [56]: 1
normalized growth [57]: 0.986
normalized growth [58]: 0.987
normalized growth [59]: 1.06
normalized growth [60]: 1.01
normalized growth [61]: 0.999
normalized growth [62]: 0.99
normalized growth [63]: 0.961
normalized growth [64]: 0.96
normalized growth [65]: 0.984
normalized growth [66]: 1
normalized growth [67]: 1
normalized growth [68]: 0.991
normalized growth [69]: 0.977
normalized growth [70]: 0.981
normalized growth [71]: 1.01

O=C(Nc1ccc(OC(F)(F)F)cc1)N1CCN(c2nc(-c3ccccc3)ns2)CC1
normalized growth [1]: 1
normalized growth [2]: 1
normalized growth [3]: 0.992
normalized growth [4]: 0.992
normalized growth [5]: 0.991
normalized growth [6]: 0.992
normalized growth [7]: 1.01
normalized growth [8]: 0.97
normalized growth [9]: 0.998
normalized growth [10]: 1
normalized growth [11]: 0.802
normalized growth [12]: 0.992
normalized growth [13]: 1
normalized growth [14]: 0.995
normalized growth [15]: 0.957
normalized growth [16]: 0.861
normalized growth [17]: 0.97
normalized growth [18]: 0.991
normalized growth [19]: 0.989
normalized growth [20]: 0.98
normalized growth [21]: 0.924
normalized growth [22]: 0.997
normalized growth [23]: 0.933
normalized growth [24]: 0.906
normalized growth [25]: 0.898
normalized growth [26]: 0.893
normalized growth [27]: 0.864
normalized growth [28]: 0.905
normalized growth [29]: 0.51 (active)
normalized growth [30]: 0.994
normalized growth [31]: 0.91
normalized growth [32]: 0.843
normalized growth [33]: 0.888
normalized growth [34]: 1
normalized growth [35]: 0.858
normalized growth [36]: 1.01
normalized growth [37]: 0.867
normalized growth [38]: 0.844
normalized growth [39]: 0.79
normalized growth [40]: 0.987
normalized growth [41]: 1.01
normalized growth [42]: 0.733 (active)
normalized growth [43]: 0.826
normalized growth [44]: 0.905
normalized growth [45]: 0.856
normalized growth [46]: 0.992
normalized growth [47]: 0.793
normalized growth [48]: 0.989
normalized growth [49]: 0.994
normalized growth [50]: 0.818
normalized growth [51]: 0.983
normalized growth [52]: 0.815
normalized growth [53]: 0.982
normalized growth [54]: 0.994
normalized growth [55]: 0.805
normalized growth [56]: 0.997
normalized growth [57]: 0.772
normalized growth [58]: 0.856
normalized growth [59]: 1
normalized growth [60]: 0.843
normalized growth [61]: 0.984
normalized growth [62]: 0.952
normalized growth [63]: 0.909
normalized growth [64]: 0.941
normalized growth [65]: 0.994
normalized growth [66]: 0.832 (active)
normalized growth [67]: 1
normalized growth [68]: 0.929
normalized growth [69]: 0.925
normalized growth [70]: 0.909
normalized growth [71]: 0.979

FC(F)(F)c1ccnc(N2CCCN(C(=S)Nc3ccc(Cl)cc3Cl)CC2)n1
normalized growth [1]: 0.974
normalized growth [2]: 0.977
normalized growth [3]: 0.972
normalized growth [4]: 0.973
normalized growth [5]: 0.974
normalized growth [6]: 0.966
normalized growth [7]: 0.975
normalized growth [8]: 0.975
normalized growth [9]: 0.975
normalized growth [10]: 0.977
normalized growth [11]: 0.966
normalized growth [12]: 0.972
normalized growth [13]: 0.976
normalized growth [14]: 0.982
normalized growth [15]: 0.985
normalized growth [16]: 1
normalized growth [17]: 0.993
normalized growth [18]: 0.98
normalized growth [19]: 0.963
normalized growth [20]: 0.972
normalized growth [21]: 0.996
normalized growth [22]: 0.979
normalized growth [23]: 0.985
normalized growth [24]: 1.04
normalized growth [25]: 0.9
normalized growth [26]: 0.712 (active)
normalized growth [27]: 0.848
normalized growth [28]: 1.08
normalized growth [29]: 0.946
normalized growth [30]: 0.972
normalized growth [31]: 0.942
normalized growth [32]: 0.978
normalized growth [33]: 0.981
normalized growth [34]: 0.989
normalized growth [35]: 0.953
normalized growth [36]: 1.03
normalized growth [37]: 0.961
normalized growth [38]: 0.973
normalized growth [39]: 0.958
normalized growth [40]: 0.978
normalized growth [41]: 1.02
normalized growth [42]: 0.689 (active)
normalized growth [43]: 0.979
normalized growth [44]: 0.982
normalized growth [45]: 0.972
normalized growth [46]: 0.971
normalized growth [47]: 0.968
normalized growth [48]: 0.973
normalized growth [49]: 0.98
normalized growth [50]: 0.966
normalized growth [51]: 0.982
normalized growth [52]: 1.01
normalized growth [53]: 0.964
normalized growth [54]: 0.978
normalized growth [55]: 0.95
normalized growth [56]: 0.986
normalized growth [57]: 0.959
normalized growth [58]: 0.961
normalized growth [59]: 1.06
normalized growth [60]: 0.873
normalized growth [61]: 0.973
normalized growth [62]: 0.975
normalized growth [63]: 0.982
normalized growth [64]: 0.966
normalized growth [65]: 0.973
normalized growth [66]: 0.777 (active)
normalized growth [67]: 0.976
normalized growth [68]: 0.977
normalized growth [69]: 0.96
normalized growth [70]: 0.962
normalized growth [71]: 0.978
